Tb PGK inh = blocks T. brucei phosphoglycerate kinase. PGK/GAPDH coupled, Kinase-Glo luminescence, 60 min. AID 602233. Potency, µM (series often up to 57.5 µM), for the others: at the top dose activity change, negative = inhibition, hits mostly inhibitors. 380,000 compounds, 0.043% hits; also: % is scaled to controls: 0 for no effect and ±100 for the full control effect; nearly all actives have a fitted effect of over 60% in size
Target sequence (P07378 whole entry, looked up): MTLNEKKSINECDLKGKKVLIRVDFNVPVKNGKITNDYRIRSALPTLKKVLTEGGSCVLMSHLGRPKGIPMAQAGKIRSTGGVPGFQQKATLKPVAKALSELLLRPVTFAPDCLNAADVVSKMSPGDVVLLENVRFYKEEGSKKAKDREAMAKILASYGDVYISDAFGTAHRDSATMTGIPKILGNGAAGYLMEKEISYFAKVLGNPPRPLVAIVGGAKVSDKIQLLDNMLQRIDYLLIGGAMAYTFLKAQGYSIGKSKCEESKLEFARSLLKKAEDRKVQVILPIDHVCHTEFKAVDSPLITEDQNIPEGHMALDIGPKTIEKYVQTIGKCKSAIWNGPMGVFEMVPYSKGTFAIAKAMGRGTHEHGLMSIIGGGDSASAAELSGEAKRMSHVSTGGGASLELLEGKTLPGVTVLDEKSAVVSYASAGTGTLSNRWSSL
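Recombinant glycosomal PGK reaction used 1,3-bisphosphoglycerate generated in-well by GAPDH (100nM final) in 100mM TEA pH 7.6, 5mM MgCl2, 0.01% Tween-20. After 60 minutes at room temperature, ATP was read by Kinase-Glo Plus luminescence end-point.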
Tb PFK inh-1 = blocks T. brucei phosphofructokinase | O15648 | Potency, µM (doses to about 57.5 µM), for inactives: at the highest dose activity, negative = inhibition, usual class: inhibitors | 330,000 compounds, 0.17% hits | T. brucei PFK, ADP-Glo luminescence;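 also: 0% = uninhibited 1x PFK enzyme wells and -100% = no-enzyme wells; nearly all actives have a fitted effect of over 60% in size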
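1.25 nM PFK with 0.5 mM F6P and 0.1 mM ATP in 0.1 M TEA pH 8.0, 5 mM MgCl2, incubated 45 min at room temperature; ADP measured by ADP-Glo luminescence; compounds titrated up to 57 uM.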
GLS inhibitor = inhibitors of human glutaminase (GLS). O94925. GLS enzymatic activity, qHTS titration. Potency, µM (titrated, usually from 45.5 µM), without a hit: top-dose activity change, negative = inhibition, most hits filed as inhibitors. 410,000 compounds, 0.21% hits; also: % is scaled to controls: 0 for no effect and ±100 for the full control effect
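Enzyme dispensed in phosphate buffer (45 mM, pH 8.2, 0.02% Tween-20), compounds pinned in, then 1 mM L-glutamine solution and the glutamate oxidase–HRP–Amplex Red mix added; fluorescence read immediately and again after 30 min at room temperature.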
USP2a block = USP2a (human) protease inhibition. O75604. USP2 core, Ub-CHOP2 coupled fluorogenic reporter, 485/531. Potency, µM (highest dose often 38.3 µM), for the others: at the highest dose activity change, negative = inhibition, hits mostly inhibitors. 330,000 compounds, 0.01% hits;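 also: plate controls were DMSO wells for no effect and full inhibition by NEM control for full effect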
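Cell-free coupled assay: 10nM USP2 core preincubated 30min RT with compound in Tris-HCl pH 8.0/CaCl2/CHAPS buffer, then 25nM Ub-CHOP2 and 25nM reporter substrate; fluorescence (Ex 485/Em 531) read after 60min RT, normalized to NEM inhibition, concentration-response curves fitted.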
GCN5L2 inh = inhibitors of human GCN5L2 histone acetyltransferase; GCN5L2 HAT assay, ThioGlo1 CoA-SH fluorescence; Potency, µM (highest dose often 58.9 µM), for inactives: at the highest dose activity change, negative = inhibition, usual class: inhibitors; AID 504327; Q92830; 390,000 compounds, 0.21% hits; also: % is scaled to controls: 0 for no effect and ±100 for the full control effect
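GCN5L2 (20nM final) in 50mM HEPES, 0.1mM EDTA pH 7.5, 0.01% Tween-20 was preincubated 15 min at room temperature with compound, then given ThioGlo1 (50uM), H3(1-25) peptide (75uM) and acetyl-CoA (70uM); CoA-thiol fluorescence (Ex340/Em540) was read at 0 and 20 min.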
Tb PFK KinaseGlo = inhibits T. brucei PFK measured by ATP depletion; shares compounds with Tb PFK inh-1; Tb PFK enzyme, ATP depletion, Kinase-Glo Plus luminescence; Potency, µM (highest dose often 57.5 µM), inactives show at the top dose inhibition; 1,100 compounds, 47% hits; AID 504636; calls by dose curve; also: nearly all actives have a fitted effect of over 60% in size
Tb PFK inh-2 = validation of T. brucei phosphofructokinase inhibitors; shares compounds with Tb PFK inh-1; purified T. brucei PFK, ADP-Glo luminescence, 45 min; Potency, µM (series often up to 57.5 µM), inactives show at the top dose activity change, negative = inhibition, most hits filed as inhibitors; 1,100 compounds, 41% hits;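 also: plate controls were full PFK enzyme control for no effect and no enzyme control for full effect; nearly all actives have a fitted effect of over 60% in size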
* hit, by the source's call; i = inactive; ? = inconclusive; . = not tested or not shown; [ ] = dose if it differs, or a comment. Rows were chosen to be rich in hits. Some 0.52% of all compounds tested hit in one or more screens of this group. Unless noted, calls follow the shape of the dose curve; as a rule, active = well fitted curve in the direction sought with a large enough effect; inconclusive = small, poorly fitted or top-dose-only effect, or another doubt; inactive = no such curve, though single readings can be large; an effect the other way counts as inactive or inconclusive. Potency is read from the fitted curve at half-maximal effect.

SMILES	Tb PGK inh	Tb PFK inh-1	GLS inhibitor	USP2a block	GCN5L2 inh	Tb PFK KinaseGlo	Tb PFK inh-2
CSc1ccc(C(c2c(C)[nH][nH]c2=O)c2c(C)[nH][nH]c2=O)cc1	-9%	15µM*	12%	0%	-6%	?	?
CN(C)C1CSSSC1	.	.	.	.	-34%	.	.
CN(C)C1(CNC(=O)Nc2ccc(Cl)c(Cl)c2)CCCCC1	-10%	-6%	-14%	?	-6%	.	.
Cc1cc(SCc2ccc(Cl)c(Cl)c2)nc(=O)[nH]1	-5%	?	2%	2%	-33%	12µM*	24µM*
C=C(C)Cn1c(-c2cccs2)n[nH]c1=S	-6%	-6%	?	3%	-4%	.	.
Cc1c(N2C(=O)/C(=C\c3ccccc3O)SC2=S)c(=O)n(-c2ccccc2)n1C	i	21µM*	-5%	2%	?	?	-30%
O[C@@H]1CCCN2C[C@@H](O)[C@@H](O)C12 (some centres not stated)	.	.	.	.	-3%	.	.
CN(C)C1C(=O)C(C(N)=O)=C(O)[C@@]2(O)C(=O)C3=C(O)c4c(O)cccc4[C@](C)(O)C3C(O)C12 (some centres not stated)	.	.	.	.	-29%	.	.
CC12CCC(=O)CC1CCC1C2CCC2(C)C1CCC2(C)O (configuration not stated)	.	.	0%	.	.	.	.
O=C(COC(=O)c1cccc(S(=O)(=O)N2CCc3ccccc3C2)c1)NCc1ccco1	-1%	11µM*	1%	-1%	?	11%	?
C[C@]12CCC3C(CC[C@]4(O)C[C@@H](O)CC[C@]34C=O)[C@@]1(O)CC[C@@H]2C1=CC(=O)OC1 (some centres not stated)	.	.	.	.	-10%	.	.
C/C(=N\NC(=O)CNc1cccc(Cl)c1C)C1CC1	-10%	21µM*	1%	3%	2%	?	?
CCN(C(=O)CN1CC=C(c2ccccc2)CC1)c1c(N)n(Cc2ccccc2)c(=O)[nH]c1=O	-5%	-3%	-12%	3%	-9%	.	.
Cc1o[nH]c(=O)c1C[C@H](N)C(=O)O	.	.	.	.	0%	.	.
COc1ccc(Cl)cc1C(=O)NNC(=O)COC(=O)CCN=C1NS(=O)(=O)c2ccccc21	-2%	?	7%	-2%	-2%	-28%	?
Oc1ccc2c3c1O[C@H]1c4c(c5ccccc5n4Cc4ccccc4)C[C@@]4(O)C(C2)N(CC2CC2)CC[C@]314	.	.	.	.	-7%	.	.
CN1CCN(C(=O)c2sc(=S)n(-c3ccccc3)c2N)CC1	-4%	11µM*	0%	0%	?	3.8µM*	5.4µM*
Cc1ccc(N/N=C/c2c(C)c(C#N)c(=O)n(C)c2O)cc1C	i	?	?	7%	-14%	6%	-3%
CN(C)C(CNC(=O)Cc1ccc(Br)cc1)c1ccccc1 (configuration not stated)	2%	-9%	0%	0%	2%	.	.
CCN(CC)c1ccc(NC2=C(Cl)C(=O)c3ccccc3C2=O)cc1	-8%	?	3%	2%	-29%	8%	-9%
O=C(Nc1ccc(S(=O)(=O)Nc2ccccc2)cc1)C1COc2ccccc2O1 (configuration not stated)	-3%[11.5 µM]	11µM*	-2%	-2%	-14%	12µM*	30µM*
O=C(NCNC(=O)N[C@H]1C(=O)NC(=O)N1CO)N[C@H]1C(=O)NC(=O)N1CO	.	.	.	.	6%[21.4 µM]	.	.
C=C1Nc2ccccc2C(=O)N1c1ccccc1C	.	.	4%	.	4%	.	.
CC(C)[C@H](NC(=O)[C@H](CCC(=O)O)NC(=O)[C@H](Cc1ccccc1)NC(=O)[C@@H](C)NC(=O)[C@@H](N)Cc1ccc(O)cc1)C(=O)N[C@H](C(=O)NCC(N)=O)C(C)C	.	.	.	.	-18%	.	.
Cc1c(C=O)c2ccccc2n1Cc1ccc([N+](=O)[O-])cc1	i	-25%	9%	4%	-3%	.	.
SMILES	Tb PGK inh	Tb PFK inh-1	GLS inhibitor	USP2a block	GCN5L2 inh	Tb PFK KinaseGlo	Tb PFK inh-2
O=C(NNC(=O)c1cc2ccccc2cc1O)c1cccs1	-6%	?	-5%	1%	-8%	-29%	?
O=c1c(OC2OC(CO)C(O)C(O)C2O)c(-c2ccc(O)c(O)c2)oc2cc(O)cc(O)c12 (configuration not stated)	?	12µM*	67%	-1%	-2%	8.5µM*	4.3µM*
CC[C@H](C)[C@H](NC(=O)[C@H](CCCN=C(N)N)NC(=O)[C@H](CCCN=C(N)N)NC(=O)[C@H](CC(C)C)NC(=O)[C@H](Cc1ccccc1)NC(=O)CNC(=O)CNC(=O)[C@@H](N)Cc1ccc(O)cc1)C(=O)O	.	.	.	.	1%	.	.
CCN(CC)C(=O)c1ccc(NC(=O)c2cccc(S(=O)(=O)N3CCN(C)CC3)c2)cc1	2%	-1%	-11%	1%	-4%	.	.
CN(C)C1(CNC(=O)c2ccc(NS(=O)(=O)c3ccc(Cl)c(Cl)c3)cc2)CCCCC1	-5%	-1%	8%	-1%	-6%	.	.
CC(C)(C)C(O)C(Cc1ccc(Cl)cc1Cl)n1cncn1 (configuration not stated)	.	.	.	.	0%	.	.
CC(=O)c1cccc(OCC(=O)N(C)CC(=O)NCc2ccco2)c1	14µM*	19µM*	13µM*	10%	-18%	2.4µM*	2.7µM*
CN1CCN(C(=S)c2ccc([N+](=O)[O-])cc2)CC1	-8%	-6%	-5%	1%	41%	.	.
COc1cccc(CC(=O)Nc2ccc(S(=O)(=O)Nc3nccs3)cc2)c1	-1%	19µM*	0%	0%	-5%	19µM*	?
O=C(NN1C(=O)CSC1=S)C(=O)NN1C(=O)CSC1=S	-13%	?	-11%	1%	-4%	?	-9%
COc1cccc(C(=O)C2CCCN(Cc3ccc(F)cc3)C2)c1 (configuration not stated)	-7%	-2%	?	4%	-3%	.	.

Screening data (PubChem)
